Assay outcomes: PubChem BioAssay, National Center for Advancing Translational Sciences (NCATS)
DT40 TDP1 no CPT: qHTS for Inhibitors of human tyrosyl-DNA phosphodiesterase 1 (TDP1): qHTS in cells in absence of CPT | DT40 Tdp1-/- hTDP1 cells, no CPT, ATP luminescence, 48 h | AID 686978, 2013 | Potency, µM (highest dose often 46.2 µM), for inactives: at the top dose activity change, negative = growth inhibition, usual class: inhibitors | 420,000 compounds, 15% hits; note: potency is the fitted concentration of half-maximal effect; nearly all actives have a fitted effect of over 55% in size
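A cellular qHTS used chicken DT40 cells lacking endogenous Tdp1 but carrying stably transfected human TDP1. Compounds were applied without camptothecin, and cell growth kinetics were judged by ATP-dependent luminescence after ≥48 hr.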
HT1080NT lethal: kills 2HG-producing HT-1080-NT fibrosarcoma cells; HT-1080-NT fibrosarcoma viability, CellTiter-Glo ATP luminescence, 48 h; Potency, µM (highest dose often 46.1 µM), for the others: at the top dose activity, negative = less viability, usual class: cytotoxic; 360,000 compounds, 1.6% hits;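 note: NT is the 2HG producing partner of a matched IDH1 knockdown line; potency is the fitted concentration of half-maximal effect; 0% = DMSO-treated cells and -100% = media-only wells without cells; nearly all actives have a fitted effect of over 55% in size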
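Viability by CellTiter-Glo luminescence after 48 h compound exposure at 37C of HT-1080-NT cells (750/well, RPMI, 5% FBS). % activity scaled between DMSO wells and medium-only wells, then curve-fitted and categorized by curve class.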
HT1080 IDH1KD tx: toxicity to HT-1080 IDH1 knockdown cells (counter line) | HT-1080 IDH1 knockdown viability, ATP luminescence, 48 h | Potency, µM (doses to about 46.1 µM), for the others: at the top dose activity, negative = toxicity, usual class: cytotoxic | 360,000 compounds, 2% hits | AID 686971;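 note: potency is the fitted concentration of half-maximal effect; 0% = DMSO wells and -100% = cell-free medium wells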
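CellTiter-Glo luminescence after 48 h compound exposure at 37 degrees C of IDH1-knockdown HT-1080 cells in 5% FBS RPMI. %Activity scaled between DMSO wells and cell-free media wells, with curves fitted and assigned curve classes.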
IL1B secr inh: blocks inflammasome-driven IL-1 beta release. THP-1 LPS/ATP IL-1B secretion, AlphaLISA, 16 h; active compounds read low. activity change, % at 57.5 µM. 360,000 compounds, 4.7% hits; in the data active = activity change below about -50%; inconclusive = mostly about -30% to -49%
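Secreted IL-1B measured by AlphaLISA bead assay after 16 h compound exposure of THP-1 cells; compounds (final up to 57.5 uM) added 1 h before LPS (250 ng/mL) and ATP (1.25 mM) stimulation; lower signal means less secretion.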
DT40 TDP1 CPT: growth inhibition of DT40 Tdp1-/-;hTDP1 cells with camptothecin (screen for TDP1 inhibitors) | Potency, µM (series often up to 46.2 µM), for inactives: at the top dose activity change, negative = growth inhibition, usual class: inhibitors | chicken DT40 Tdp1-/-;hTDP1 cells + 20 nM CPT, ATP luminescence, 48 h | 420,000 compounds, 12% hits; note: potency is the fitted concentration of half-maximal effect; nearly all actives have a fitted effect of over 55% in size
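Cell growth measured by CellTiter-Glo luminescence after a minimum 48 h, 37 C compound exposure with 20 nM CPT in Tdp1-knockout DT40 cells stably expressing hTDP1, seeded 400/well; qHTS titration format.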
* marks the source's active call; other numbers are inactive results; i = inactive; u = inconclusive; x = no result given. Only some compounds are listed: those with a hit (about 19% of all), similar ones and a draw of the others. Unless noted, calls come from the whole dose curve; as a rule, active = well fitted curve in the direction sought with a large enough effect; inconclusive = small, poorly fitted or top-dose-only effect, or another doubt; inactive = no such curve, though single readings can be large; an effect the other way counts as inactive or inconclusive. Unless noted, % is set by controls: 0 for no effect and ±100 for the full control effect.

SMILES | DT40 TDP1 no CPT | HT1080NT lethal | HT1080 IDH1KD tx | IL1B secr inh | DT40 TDP1 CPT
O=c1[nH]c2ccc(Br)cc2o1 | -16% | -3% | 3% | 19 | 0%
COc1ccccc1-c1cc2nc(NCCc3ccc(S(N)(=O)=O)cc3)ccn2n1 | 21µM* | -3% | -2% | -68* | u
Cc1ccccc1Oc1ccc2c(c1)[C@@H]1C[C@H](N(C)C(=O)c3ccco3)[C@H]([C@H](C)O)C(=O)N1CC2 | 18µM* | -2% | -5% | 0 | u
Cc1cc(F)ccc1S(=O)(=O)Nc1ccccc1C(=O)Nc1ccccc1-c1nc2ccccc2[nH]1 | 7.3µM* | u | u | -79* | 5.8µM*
Cc1csc(N=Nc2ccc(N(C)C)cc2)[n+]1[O-] | 9.2µM* | u | u | -80* | 10µM*
COc1cc(-c2noc(C)c2/C=C/c2cccc([N+](=O)[O-])c2)cc(OC)c1OC | 1.6µM* | 2.3µM* | 3.7µM* | 57 | 1.3µM*
CC1=NN(C(N)=S)C(=O)C1N=Nc1ccc(C)c(Br)c1 (centres undefined) | 16µM* | -2% | -13% | 12 | 13µM*
CCOCCCn1c(SCC(=O)Nc2ccccc2OC)nc2ccccc2c1=O | 16µM* | -1% | -4% | -1 | u
CCCCN(C)CCCNC(=O)c1cn(CC)c2ccc(S(=O)(=O)N3CCOCC3)cc2c1=O | 19% | 24% | 26% | -23 | -1%
O=C(COC(=O)/C=C/c1cccs1)NC1CC1 | u | 14% | 15% | -16 | -6%
COc1ccccc1CCC(=O)Nc1ccc2c(c1)CN(Cc1ccc(CO)o1)CC2 | u | 4% | 7% | i | u
Sc1ccccc1N=Cc1cccs1 | -28% | 5% | 6% | 22 | 0%
CCOC(=O)c1cccc(NC(=O)CSc2nc3ccccc3c(=O)n2CC)c1 | -20% | 19% | -3% | -1 | -15%
CCCC(=O)N(C1CC(C)C(C#N)(C#N)C1(C#N)C#N)N(C)C (centres undefined) | 2.3µM* | u | u | -101* | 1.3µM*
O=S(=O)(c1ccc(N=C2NN=C(c3cc(F)ccc3F)CS2)cc1)N1CCOCC1 | 6.5µM* | u | 16µM* | -76* | 8.2µM*
CC(C)(C)Cc1c(-c2ccco2)nc2ccc(Cl)cn12 | -85% | 15% | 7% | 34 | 26µM*
COc1cccc(C(NC(C)=O)c2nc(-c3ccc(F)cc3OC)cs2)c1 (centres undefined) | u | 10% | -6% | 4 | u
CC(Nc1nc(-c2ccccc2)nc2ccccc12)c1ccccc1 (centres undefined) | u | u | -17% | -23 | u
CC(=O)Nc1ccc(Nc2nc(C)c([N+](=O)[O-])c(Nc3ccccc3)n2)cc1 | 18µM* | -25% | u | -24 | 23µM*
CN(Cc1ccc(Cl)c(Cl)c1)C(=O)C1CC(=O)N(c2ccc3c(c2)OCCO3)C1 (centres undefined) | -23% | 3% | 2% | -22 | -7%
Cc1cc(C(=O)N/N=C/C(Cl)=C/c2ccccc2)c(C)o1 | 21µM* | -8% | -20% | 6 | 29µM*
COc1ccc(CN2CCN(Cc3ccccc3C(F)(F)F)CC2)c(OC)c1 | 16µM* | u | u | -10 | u
Cc1cc(=O)oc2ccc(OCC(=O)NCc3ccco3)cc12 | -1% | 11% | 0% | -30 | 0%
CCCCNC1=CC(=O)C(NCCCC)=CC1=O | 16µM* | -22% | -17% | -1 | 23µM*
COc1ccccc1NC(=O)Cn1c(=O)n(Cc2ccccc2)c(=O)c2sc3ccccc3c21 | -12% | x | x | x | -10%
CCOC(=O)C(c1ccccc1)C(Nc1ccc(Cl)c(Cl)c1)c1ccccn1 (centres undefined) | 9.2µM* | -30% | -22% | 41 | u
CCc1ccccc1NC(=O)CCC(=O)N1CCSc2ccccc21 | -29% | 7% | 11% | -2 | u
O=C(COC(=O)c1ccncc1)Nc1cccc2ccccc12 | -15% | 1% | 4% | 10 | -4%
CCCCCC(=O)NNC(=O)c1c(O)c2ccccc2n(CC)c1=O | u | -8% | -14% | -3 | u
COc1ccccc1NS(=O)(=O)c1cc(NC(=O)C(C)C)ccc1N1CCCCC1 | u | 1% | 1% | -5 | u
